# Measurements reported in the OligoGym collection.
# Target: SLC29A3
# Experiment: pooled miR-30 sensor sort-seq; sequence = guide strand
# Conditions: shRNA
# Also: reference of the scale not given here.
row,Sequence,sensor-assay potency score (higher = more potent)
1,TATGACTGGAATATCTGCCTTG,0.374
2,TTGCGGAGTTTGAACATCCAGT,-0.979
3,TTGAACATCCAGTACTCCTTGG,-0.255

# Target: SLC2A14
# Experiment: as above
# Conditions: shRNA
row,Sequence,sensor-assay potency score (higher = more potent)
1,TGATTCTTTAATAACAAAGAAA,-1.69
2,AATTCCAATAACTATGCCCAGC,-1.73
3,TTACACAGTCCCATAAGGCAGC,-0.403
4,TTAACAAAGAGTCCGACGGAAA,-1.6
5,TAGTGATTCTTTAATAACAAAG,-1.67
6,TCAGCATTTCAACTGACTCAGC,-0.914
7,TTATGATCGTCTCAGGAGCATT,-1.97
8,TTCGTGAGCAGCACCTCAGAGG,-0.817
9,TCCCAGATCTATCTGCACCGTG,-0.88
10,ATAAATTCCTTTATGATCGTCT,0.823
11,TAAATAGTAAGCAGCAGAGGGG,-1.17
12,TTTATGATCGTCTCAGGAGCAT,-0.333
